# Bioassay records: PubChem BioAssay, National Center for Advancing Translational Sciences (NCATS)
# Hits are enriched below; roughly 2.4% of the tested compounds scored in any of these assays.
# Rango complex inh = inhibitors of Rango-importin beta complex formation; Q14974; Rango CFP/YFP FRET sensor + importin beta, 45 min; Potency, µM (doses to about 92.2 µM), for the others: at the highest dose inhibition of complex formation; 0.031% of 340,000 active; AID 540263; calls by dose curve;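 further: 0% = DMSO wells and 100% = buffer wells lacking importin beta; nearly all actives have a fitted effect of over 15% in size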
#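 FRET biosensor Rango (snurportin 1 IBB between N-terminal EYFP and C-terminal Cerulean), 50 nM in PBS/1 mM DTT/0.02% Tween-20/0.1% BSA, preincubated 5 min RT with compound; 0.125 microM importin beta added, 45 min RT, CFP/YFP FRET ratio read.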
# Tb PFK block = T. brucei PFK enzyme inhibition | O15648 | T. brucei PFK, ADP-Glo luminescence | Potency, µM (top dose mostly 57.5 µM), without a hit: at the top dose activity, negative = inhibition, actives largely listed as inhibitors | 0.17% of 330,000 active | AID 485367;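 further: 0% = uninhibited 1x PFK enzyme wells and -100% = no-enzyme wells; nearly all actives have a fitted effect of over 60% in size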
#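 Compounds were pin-transferred as a titration series up to 57 uM into substrate buffer (0.5 mM F6P, 0.1 mM ATP, pH 8.0), then 1.25 nM PFK was added and reactions ran 45 min before ADP-Glo detection.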
# Rango release inh = inhibitors of RanGTP-induced Rango-importin beta complex dissociation; O95149+P62826; Biochemical FRET Rango-importin beta, RanGTP-induced dissociation; Potency, µM (highest dose often 46.1 µM), without a hit: at the highest dose activity change, negative = inhibition; 0.071% of 340,000 active; calls by dose curve; further: % of control where 0% means no effect; nearly all actives have a fitted effect of over 45% in size
#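 FRET read at 45 min, room temperature: inhibitors block the CFP/YFP signal rise when RanGTP (0.6 uM Ran, 2 mM GTP, 0.2 uM RCC1) frees Rango (0.1 uM) from importin beta (0.25 uM). Pre-read after 5 min compound exposure flags interference.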
# PGK inhibitor = blocks T. brucei phosphoglycerate kinase | P07378 | PGK/GAPDH coupled, Kinase-Glo luminescence, 60 min | Potency, µM (doses to about 57.5 µM), for the others: at the top dose activity change, negative = inhibition, most hits filed as inhibitors | 0.043% of 380,000 active; further: on the % scale 0 is the no-effect control and ±100 the full control effect; nearly all actives have a fitted effect of over 60% in size
#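 Recombinant glycosomal PGK reaction used 1,3-bisphosphoglycerate generated in-well by GAPDH (100nM final) in 100mM TEA pH 7.6, 5mM MgCl2, 0.01% Tween-20. After 60 minutes at room temperature, ATP was read by Kinase-Glo Plus luminescence end-point.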
# PKM2 act = increases activity of human pyruvate kinase M2; P14618; purified PKM2, Kinase-Glo ATP luminescence, activation; response scale: 0% is enzyme alone, no compound; Potency, µM (top dose mostly 57.5 µM), inactives show at the highest dose activation, most hits filed as activators; 0.34% of 260,000 active; further: on the % scale 0 is the no-effect control and ±100 the full control effect; nearly all actives have a fitted effect of over 55% in size
# Target sequence (P14618 whole entry, looked up): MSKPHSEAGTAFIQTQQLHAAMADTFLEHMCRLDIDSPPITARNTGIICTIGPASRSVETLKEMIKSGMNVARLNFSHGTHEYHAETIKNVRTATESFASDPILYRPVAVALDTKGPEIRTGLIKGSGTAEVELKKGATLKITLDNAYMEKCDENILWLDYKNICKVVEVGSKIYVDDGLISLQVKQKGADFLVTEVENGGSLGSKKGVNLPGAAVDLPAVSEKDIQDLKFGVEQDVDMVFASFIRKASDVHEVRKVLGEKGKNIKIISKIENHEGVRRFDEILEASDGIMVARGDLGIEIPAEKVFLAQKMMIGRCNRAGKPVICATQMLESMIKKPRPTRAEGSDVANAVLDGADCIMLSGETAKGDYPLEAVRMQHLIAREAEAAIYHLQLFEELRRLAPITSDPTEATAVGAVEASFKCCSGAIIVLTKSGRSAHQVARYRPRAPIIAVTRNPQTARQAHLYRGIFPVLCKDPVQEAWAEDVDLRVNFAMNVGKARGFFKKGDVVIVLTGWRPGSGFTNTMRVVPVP
#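 hPK-M2, >95% pure; 0.1 mM ADP / 0.5 mM PEP final; imidazole pH7.2 buffer w/ 7 mM MgCl2, 50 mM KCl; 1 h RT; Kinase-Glo lum. Intermediate enzyme activity for dual inhibitor/activator qHTS.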
# ELG1 DNA repair = blocks ELG1-dependent DNA repair in HEK293T cells; 2.3% of 330,000 active; HEK293T ELG1-luciferase reporter, luminescence, 16 h; DNA damage induced by 5-fluorouridine; Potency, µM (doses to about 46.1 µM), for the others: top-dose activity change, negative = inhibition, actives largely listed as inhibitors; further: on the % scale 0 is the no-effect control and ±100 the full control effect; nearly all actives have a fitted effect of over 55% in size
#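 Reporter activity after DNA damage by 5-fluorouridine is monitored. Compound-treated cells incubate 16 hr at 37 °C, then ONE-Glo is added for 30 min before luminescence reading.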
# * marks the source's active call; other numbers are inactive results; i = inactive; ? = inconclusive; · = no result shown; [ ] = dose if it differs, or a comment. Unless noted, the call rests on the fitted dose curve; in most records, active means well fitted curve in the direction sought with a large enough effect; inconclusive means small, poorly fitted or top-dose-only effect, or another doubt; inactive means no such curve, though single readings can be large; an effect the other way counts as inactive or inconclusive. Potency means the concentration at half of the fitted maximal effect.
SMILES,Rango complex inh,Tb PFK block,Rango release inh,PGK inhibitor,PKM2 act,ELG1 DNA repair
CC1CN(c2nc3ccccc3nc2SCC(=O)Nc2ccc(F)cc2)CC(C)O1 (stereo not drawn),1%,3%,-18%,0%,-18%,16µM*
CN(Cc1ccccc1)Cc1nc2c(c(=O)n(C)c(=O)n2C)n1Cc1ccccc1Cl,-1%,2%,0%,-1%,0%,15µM*
O=C(NC1CSCC1OC(=O)c1ccccc1)c1ccccc1 (stereo not drawn),-2%,1%,-2%,i,-1%,14%
Cc1ccc(N(Cc2ccccc2)C(=O)CN2C(=O)NC3(CCCC3)C2=O)cc1,0%,1%,10%,-9%,0%,6%
Cc1cccc(NC(=O)c2ccc(C3SCC(=O)N3CCc3ccccc3)cc2)c1 (stereo not drawn),5%,3%,-11%,-7%,5%,26µM*
O=C(OCCNc1ncc(C(F)(F)F)cc1Cl)c1ccc(S(=O)(=O)N2CCOCC2)cc1,-2%,-4%,-8%,·,20µM*,15%
Cc1ccc(-c2nn(-c3ccccc3)cc2C(=O)Nc2ccc(C)c(S(=O)(=O)N3CCOCC3)c2)cc1,-2%,3%,-4%,i,-1%,?
CN1C(=O)/C(=C/c2cn(CC(=O)NCc3ccco3)c3ccccc23)NC1=S,·,-8%,·,·,7.9µM*,-20%
Cc1ccc(C(=O)NC(C)CCc2ccccc2)cc1S(=O)(=O)N1CCOCC1 (stereo not drawn),0%,0%,-1%,-8%,·,18µM*
CCCc1nc2oc3c(NCC(C)O)ncnc3c2c2c1CCCC2 (stereo not drawn),-2%,-10%,-13%,6%,-4%,23µM*
Cc1ccc(/C=N/Nc2cc(C)nc(NCc3ccccc3)n2)cc1,-4%,1%,-8%,i,-2%,-29%
COc1cc2c(cc1NC(=O)CCCCCN1C(=O)CCC1=O)oc1ccccc12,-1%,-9%,8%,-9%,-9%,21µM*
CC(C)C(=O)N1CCN(c2ccccc2NC(=O)COc2ccc(C3CCCCC3)cc2)CC1,-1%,1%,-3%,2%,0%,21µM*
C/C(=N\NC(=O)CCn1nnc2ccccc21)c1ccco1,1%,0%,-13%,-5%,1%,?
COc1cc(/C=N/NC(=S)Nc2cccc(S(=O)(=O)N(C)C)c2)cc(OC)c1O,?,0%,1%,-11%,8%,21µM*
Cc1cc(C)c(C(=O)/C=C/c2ccc(C(C)C)cc2)c(=O)[nH]1,1%,-1%,-9%,-1%,1%,21µM*
COc1cc(/C=C/C(=O)N2CCCc3ccccc32)cc(OC)c1OC,1%,0%,-2%,-1%,4%,8.2µM*
COc1ccccc1N1CCN(C(=O)CSc2ncnc3scc(-c4ccccc4)c23)CC1,1%,-4%,2%,7%,1%,?
CCOC(=O)c1ccc(NC(=O)CCc2c(C)nc3c(c(C)nn3C(C)(C)C)c2C)cc1,·,·,·,-1%,·,·
Nc1nn(-c2ccccc2)nc1C(=O)OCc1c(F)cccc1Cl,·,·,·,-7%,·,·
O=C(Cn1cc(C(=O)C2CC2)c2ccccc21)Nc1ccc(Br)cc1,·,·,·,-8%,·,·
O=C(c1ccc(Oc2ccc([N+](=O)[O-])cc2Cl)cc1)N1CCCC1,-1%,-5%,-1%,-6%,-1%,?
Cc1oc2ccc(O)c(CN3CCN(C)CC3)c2c1C(=O)Nc1cccc(Cl)c1C,·,·,·,0%,·,·
COCC(=O)N1CCCC(CNS(=O)(=O)c2ccc(OC)cc2)C1 (stereo not drawn),?,-3%,-6%,-1%,-4%,0%
COc1ccc(C(=O)OCCCOC(=O)c2ccc(OC)cc2OC)c(OC)c1,0%,1%,18%,1%,3%,-2%
SMILES,Rango complex inh,Tb PFK block,Rango release inh,PGK inhibitor,PKM2 act,ELG1 DNA repair
CS(=O)(=O)Nc1ccc(C2=NN(C(=O)c3cccc(F)c3)C(c3cccs3)C2)cc1 (stereo not drawn),?,3%,0%,·,·,16µM*
CCCC(=O)Oc1ccc(C2NC(=O)c3ccccc3O2)cc1OC (stereo not drawn),4%,-1%,8%,-7%,-1%,16%
CN(C)S(=O)(=O)c1ccc(Cl)c(C(=O)Nc2cccc([N+](=O)[O-])c2)c1,0%,-2%,17%,-7%,-1%,8.2µM*
Cc1ccccc1Nc1nc(-c2ccccc2)c(C(=O)Nc2cccnc2)s1,1%,-1%,0%,0%,4%,23µM*
N#Cc1cc([N+](=O)[O-])ccc1NC(=O)COC(=O)C12CC3CC(CC(C3)C1)C2,·,2%,·,·,-7%,10µM*
CCN(CC)S(=O)(=O)c1cc(NC(=O)C(=O)c2c(-c3ccccc3)cc3ccccn23)ccc1C,6%,-5%,14%,-2%,-12%,16µM*
CCOC(=O)c1ccccc1NC(=O)c1cccc2c1C(=O)N(C1CCN(C(=O)OCC)CC1)C2,-4%,-1%,-13%,-7%,9%,18µM*
O=C(CSc1nnc(-c2ccco2)n1Cc1ccco1)NCc1ccccc1,-2%,-1%,-17%,0%,-2%,-11%
O=C(Nc1ccc(N2CCN(C(=O)c3ccccc3)CC2)cc1)c1cccnc1,-4%,1%,-1%,-5%,2%,?
COc1cc(NC(=O)c2ccccc2F)c(OC)cc1NC(=O)CN1CCOCC1,-2%,1%,-2%,-9%,8%,?
Cc1cc(N2CCOCC2)ccc1/C=C1\NC(=O)N(Cc2ccccc2)C1=O,?,0%,?,·,1%,?
O=c1c(Cl)c(Cl)cnn1-c1ccccc1,4%,1%,-13%,2%,-4%,18µM*
O=C(NCCn1cc(SCc2ccccc2)c2ccccc21)c1ccccc1F,0%,-4%,15%,-2%,4%,13µM*
CCOC(=O)N1CCN(C(=O)CS(=O)(=O)c2cn(Cc3ccccc3C)c3ccccc23)CC1,0%,2%,22%,-6%,-7%,9.2µM*
CCOC(=O)c1sc(NC(=O)CSc2n[nH]c(-c3ccncc3)n2)c(C#N)c1C,0%,4%,17%,-6%,-2%,18µM*
CC1CCCN(S(=O)(=O)c2ccc(C(=O)Nc3ccccc3-c3nc4ccccc4[nH]3)cc2)C1 (stereo not drawn),1%,5%,15%,-10%,6%,?
COc1ccc(Br)cc1C(=O)Nc1cccc(NC(=O)c2ccco2)c1,-3%,-2%,1%,i,2%,21µM*
